# Source: PubChem BioAssay (National Center for Advancing Translational Sciences (NCATS))
# HT1080 IDH1KD tx: toxicity to HT-1080 IDH1 knockdown cells (counter line); HT-1080 IDH1 knockdown viability, ATP luminescence, 48 h; Potency, µM (titrated, usually from 46.1 µM), for the others: at the top dose activity, negative = toxicity, actives largely listed as cytotoxic; actives 2% (n = 360,000);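 note: potency is the fitted concentration of half-maximal effect; 0% = DMSO wells and -100% = cell-free medium wells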
#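 In this qHTS, HT-1080 cells depleted of IDH1 are exposed for 48 h at 37 °C to compound titrations. Toxicity is scored from CellTiter-Glo luminescence, with DMSO as full viability and medium alone as none.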
# DT40 TDP1 CPT: growth inhibition of DT40 Tdp1-/-;hTDP1 cells with camptothecin (screen for TDP1 inhibitors); Potency, µM (series often up to 46.2 µM), without a hit: top-dose activity change, negative = growth inhibition, actives largely listed as inhibitors; chicken DT40 Tdp1-/-;hTDP1 cells + 20 nM CPT, ATP luminescence, 48 h; AID 686979; actives 12% (n = 420,000); note: potency is the fitted concentration of half-maximal effect; nearly all actives have a fitted effect of over 55% in size
#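 Chicken DT40 Tdp1-/- cells stably complemented with human TDP1 were seeded at 400 cells/well in medium containing 20 nM camptothecin, exposed to pin-transferred compounds, and grown at 37 °C for at least 48 hr. Viability was read as ATP luminescence.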
# TDP1 cell noCPT: qHTS for Inhibitors of human tyrosyl-DNA phosphodiesterase 1 (TDP1): qHTS in cells in absence of CPT. Potency, µM (highest dose often 46.2 µM), for the others: at the top dose activity change, negative = growth inhibition, actives largely listed as inhibitors. actives 15% (n = 420,000). DT40 Tdp1-/- hTDP1 cells, no CPT, ATP luminescence, 48 h; note: potency is the fitted concentration of half-maximal effect; nearly all actives have a fitted effect of over 55% in size
#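 Luminescent ATP content (CellTiter-Glo) served as the growth readout. Knockout chicken DT40 cells expressing human TDP1 were exposed to compounds without camptothecin for a minimum 48 hr at 37 °C.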
# IL-1B inflam inh: blocks inflammasome-driven IL-1 beta release | activity change, % at 57.5 µM | actives 4.7% (n = 360,000) | THP-1 LPS/ATP IL-1B secretion, AlphaLISA, 16 h; hits give low values; in the data active = activity change below about -50%; inconclusive = mostly about -30% to -49%
#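 THP-1 cells pretreated 1 hr with compounds (up to 57.5 uM final), then stimulated with LPS (250 ng/mL final) plus ATP (1.25 mM final); secreted IL-1B measured by AlphaLISA after 16 hr, decreased signal indicating inhibition.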
# HT1080NT lethal: kills 2HG-producing HT-1080-NT fibrosarcoma cells | actives 1.6% (n = 360,000) | HT-1080-NT fibrosarcoma viability, CellTiter-Glo ATP luminescence, 48 h | Potency, µM (series often up to 46.1 µM), for the others: at the highest dose activity, negative = less viability, hits mostly cytotoxic;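 note: NT is the 2HG producing partner of a matched IDH1 knockdown line; potency is the fitted concentration of half-maximal effect; 0% = DMSO-treated cells and -100% = media-only wells without cells; nearly all actives have a fitted effect of over 55% in size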
#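 HT-1080-NT; 750 cells/well; 5% FBS RPMI; 48 h compound, 37 degrees C; CellTiter-Glo luminescence; curve fitting and curve-class assignment.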
# Starred values were filed as active, the others as inactive; ? = inconclusive; / = not tested or not shown; [ ] = dose if it differs, or a comment. An excerpt weighted towards active compounds, which were near 19% of everything screened. Unless noted, calls come from the whole dose curve; as a rule, active = well fitted curve in the direction sought with a large enough effect; inconclusive = small, poorly fitted or top-dose-only effect, or another doubt; inactive = no such curve, though single readings can be large; an effect the other way counts as inactive or inconclusive. Unless noted, % is set by controls: 0 for no effect and ±100 for the full control effect.
SMILES,HT1080 IDH1KD tx,DT40 TDP1 CPT,TDP1 cell noCPT,IL-1B inflam inh,HT1080NT lethal
O=C(c1ccccc1)N1CCC(c2nc(-c3ccc(S(=O)(=O)N4CCOCC4)cc3)no2)CC1,-12%,?,?,-15,-2%
COC(=O)Cn1ncc2c3ccccc3n(Cc3ccccc3)c2c1=O,-17%,?,-25%,15,-8%
CCCOc1ccc(/C=N/n2nnnc2N)cc1OC,1%,2%,-9%,-3,4%
Cc1ccc(C)c(NC(=O)Cn2cnc3c(oc4ccccc43)c2=O)c1,24%,-4%,-8%,8,23%
NC(=S)Nc1nc2ccccc2s1,15µM*,2.6µM*,4.1µM*,0,-1%
C#CCN(C(=O)c1ccc(OC2CCN(C(=O)CCOC)CC2)cc1)C1CCCCC1,-9%,23µM*,?,49,1%
CCOc1ccccc1Nc1nc(-c2cccnc2)cs1,-15%,?,?,-59*,-16%
O=[N+]([O-])c1ccc(N2CCCCC2)cc1SCCO,1%,-9%,-9%,14,16%
CC1(c2nnc(-c3cccc(Cl)c3)o2)CC(c2ccc(Cl)cc2)=NO1 (stereo not given),7%,-27%,-29%,21,8%
COCCCNC(=O)C1CCN(C(=O)c2cnn(-c3ccccc3)c2-n2cccc2)CC1,/,-3%,-4%,/,/
CC(NC(=O)CCC(=O)c1ccccc1)c1ccc(F)cc1 (stereo not given),10%,-18%,-28%,-15,7%
CCC(CC)NCC(O)COc1ccc(Br)cc1 (stereo not given),-16%,?,21µM*,-52*,0%
Cc1ccc(C)n1-c1c(C(=O)NCC(C)c2ccccc2)sc2ncccc12 (stereo not given),/,21µM*,18µM*,/,/
CC(C)CN(C(=O)C1CSC2(C)CCC(=O)N12)c1c(N)n(Cc2ccccc2)c(=O)[nH]c1=O (stereo not given),23%,-15%,7%,5,17%
Cc1nn(C)c(C)c1S(=O)(=O)N(CC(=O)NCCc1ccc(Cl)cc1)c1ccc(C(C)C)cc1,/,16µM*,15µM*,/,/
CCN(Cc1ccc2c(c1)OCCO2)C(=O)CSc1nc(C)nc2sc(C)c(C)c12,-4%,?,?,?,4%[9.24 µM]
O=C(OCc1ccccc1)N1CCC2CC1c1cc(NCCc3ccccc3)ccc12 (stereo not given),3%,?,?,10,-19%
CC(C)c1ccc(C2CC(=O)Nc3cc4c(cc32)OCCO4)cc1 (stereo not given),/,?,29µM*,/,/
NC(=S)NNc1ccnc2cc(Cl)ccc12,22%,6%,?,-3,5%
CCCCNC(=O)CCc1nc2cccnc2n1Cc1ccccc1,1%,-3%,13%,-1,10%
COc1ccc(C(CNC(=O)c2cc(SC)ccc2Cl)N(C)C)cc1 (stereo not given),1%,?,0%,?,-2%
Cc1noc(C)c1NC(=O)N(C)C[C@H]1Oc2ccc(NC(=O)Cn3cnnn3)cc2C(=O)N([C@H](C)CO)C[C@@H]1C,7%,0%,-17%,14,4%
COc1ccc(CNC(=O)c2c3c(nc4ccccc24)C(=O)N(C2CCCCC2)C3)cc1,/,12µM*,15µM*,/,/
COc1ccc2c(CNCCc3ccccc3)c(C(=O)O)n(Cc3cccc(F)c3)c2c1,/,?,18µM*,/,/
Cc1ccc(S(=O)(=O)N2CCN(c3ccccc3)CC2)cc1C(=O)NC1CCCCC1,2%,-26%,?,?,26%
SMILES,HT1080 IDH1KD tx,DT40 TDP1 CPT,TDP1 cell noCPT,IL-1B inflam inh,HT1080NT lethal
CC(C)c1cnc2c(c1SCc1cccc(F)c1)c(=O)n(C)c(=O)n2C,/,16µM*,23µM*,/,/
O=C(O)C(Cc1ccc(Cl)cc1)NS(=O)(=O)c1ccc(Cl)cc1 (stereo not given),5%,7%,24%,29,12%
CCSc1nnc(NC(=O)c2ccc(Br)s2)s1,6%,-25%,?,-22,-2%
C[n+]1c(-c2ccccc2)cc2c(=Cc3ccccc3)c3ccccc3n21,16µM*,0.52µM*,0.52µM*,-100*,?
COc1cccc(NC(=O)C(=O)NCC(c2cccnc2)N2CCN(c3ccccc3)CC2)c1 (stereo not given),/,?,18µM*,/,/
CC1(C(=O)NCc2ccc(C(F)(F)F)cc2)CCN1C1Cc2ccccc2C1 (stereo not given),?,?,?,-10,-32%
Cc1cc(C(=O)CSc2nc(N)cc(=O)[nH]2)c(C)n1-c1ccc(OC(F)F)cc1,?,2.6µM*,1.8µM*,-9,0%
Cc1ccc(NC(=O)C2CCCN(C(=O)c3ccc(Cl)cc3)C2)cc1C (stereo not given),?,4.1µM*,2.9µM*,-71*,-27%
CC(C)CCn1c(COc2ccccc2)nn(CCC#N)c1=S,-6%,?,-25%,38,-1%
CCOC(=O)c1ccc2nc(C)c3c(c2c1)OC(C)C3 (stereo not given),-14%,-8%,-13%,-7,-15%
COc1ccc(C(=O)NCC(c2cccnc2)N2CCc3ccccc3C2)cc1OC (stereo not given),/,16µM*,?,/,/
COc1ccccc1CNC(=O)C1CCC(CNS(=O)(=O)c2ccc(C)cc2)CC1 (stereo not given),-20%,-1%,?,37,-25%
Cc1cc(C)c(C(=O)COC(=O)C2CCN(c3ccc(C(F)(F)F)cn3)CC2)cc1C,0%,?,?,19,12%
Cc1cc(NC(=O)c2cc(Cl)ccc2Cl)ccc1-c1cc2ccccc2oc1=O,/,-20%,?,/,/
C=CCn1c(=O)c2c3c(sc2n2c(Nc4ccc(C(=O)OCC)cc4)nnc12)CCCC3,-5%,13µM*,12µM*,14,0%
Cc1cc(N2CCN(S(=O)(=O)c3ccc(Cl)c(Cl)c3)CC2)c2ccccc2n1,?,?,16µM*,-12,?
CC1C(=O)C(C)C(c2cc(Cl)ccc2O)NC1c1cc(Cl)ccc1O (stereo not given),23µM*,?,-73%,-75*,16µM*
COc1ccc(CN2CCN(C(c3ccc(F)cc3)c3ccc(F)cc3)CC2)c(OC)c1OC,?,2.6µM*,2.9µM*,-24,?
N#C/C(=C\c1cccc([N+](=O)[O-])c1)c1nnc2n1CCCCC2,-21%,?,?,-91*,-15%
O=C(O)CCS(=O)(=O)c1cccc2cccnc12,0%,-18%,-2%,-14,1%
